Laboratory results from PubChem BioAssay AID652062 (Broad Institute, 2013).
The whole screen tested about 1,400 compounds, of which about 1,100 (79%) were called active.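 Rule for the calls: active = fitted half-maximal concentration of a falling signal no higher than twice the top valid dose in every test run; inconclusive = runs disagree, or flat partial inhibition, or poor fit; inactive = every run inactive: flat, wrong direction, or potency beyond limit.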 So high a share suggests a set chosen from earlier hits. These entries were drawn from the full list. Potency and affinity values are given separately.

experiment: HIV-1 AD8 envelope cell-cell fusion blockers – cherry-pick, dose response (AID 652062); conditions: HeLa-AD8 Env / CEM-CCR5 cell fusion, luciferase; at 35 µM (top of the series) unless noted

Structure (SMILES) | activity change, negative = inhibition
C[C@@H]1CN([C@@H](C)CO)C(=O)c2cc(NC(=O)c3ccccc3)ccc2O[C@@H](C)CCCCO[C@H]1CN(C)Cc1ccc(C(=O)O)cc1 | 52.2%
COc1ccc(CN(C)C[C@@H]2Oc3ccc(NC(=O)Nc4ccc(OC)cc4)cc3C(=O)N([C@H](C)CO)C[C@@H]2C)cc1 | 64%
C[C@@H]1CN([C@@H](C)CO)C(=O)c2cc(NC(=O)c3ccncc3)ccc2O[C@H]1CN(C)Cc1ccncc1 | 56.3%
C[C@@H]1CN([C@@H](C)CO)C(=O)c2cc(NC(=O)c3ccncc3)ccc2O[C@@H]1CN(C)Cc1ccncc1 | 34.4%
O=c1[nH]c(=O)n([C@H]2C[C@H](O)[C@@H](CO)O2)cc1F | -10.2%
Cc1cc(C)nc(/N=C(\N)Nc2ccc(CC(=O)OC(C)C)cc2)n1 | 39.8%
C[C@@]12C(=O)N(Cc3ccc(F)cc3)CC(=O)N1[C@H]1c3cc(Cl)ccc3OC[C@@H]1[C@@H]2c1ccccc1 | 19.5%
CN(C[C@H](Cc1ccccc1)N(C[C@H](c1ccccc1)N(CCc1ccccc1)N=O)N=O)N=O | -5.55%
C[C@@H]1CN([C@@H](C)CO)C(=O)c2cc(NS(=O)(=O)c3ccccc3)ccc2O[C@H]1CN(C)Cc1ccc(Oc2ccccc2)cc1 | 132%
Cc1ccc(S(=O)(=O)Nc2ccc3c(c2)CC(=O)N([C@@H](C)CO)C[C@H](C)[C@@H](CN(C)Cc2ccc(-c4ccccc4)cc2)O3)cc1 | 215% [at 18 µM]
Cc1ccc(S(=O)(=O)Nc2ccc3c(c2)C(=O)N([C@H](C)CO)C[C@@H](C)[C@H](CN(C)S(=O)(=O)c2ccc(F)cc2)O3)cc1 | -22.9% [at 16 µM]
O=C(C1CCCCC1)N1CCCC(c2nc3c(nnn3Cc3ccccc3)c(=O)[nH]2)C1 (configuration not stated) | -8.09% [at 16 µM]
C[C@H](CO)N1C[C@H](C)[C@@H](CN(C)S(=O)(=O)c2ccc(F)cc2)Oc2ccc(NS(=O)(=O)c3cn(C)cn3)cc2CC1=O | 35.3%
C[C@H](CO)N1C[C@H](C)[C@H](CN(C)S(=O)(=O)c2ccccc2)Oc2ccc(NS(=O)(=O)c3ccc(F)cc3)cc2CC1=O | 10.2%
Cc1ccc(S(=O)(=O)N(C)C[C@@H]2Oc3ccc(NS(=O)(=O)c4c(C)noc4C)cc3CC(=O)N([C@H](C)CO)C[C@@H]2C)cc1 | -10.8%
CCNc1ncnc2c1cnn2C1CCCO1 (configuration not stated) | -11.7%
C[C@@H]1CN([C@@H](C)CO)C(=O)Cc2cc(NC(=O)NC3CCCCC3)ccc2O[C@@H]1CN(C)S(=O)(=O)c1ccc(Cl)cc1 | -18.9%
CCS(=O)(=O)N[C@H]1CC[C@@H](CC(=O)NCc2ccc(Cl)cc2)O[C@@H]1CO | 46.4%
O=C(Nc1cccc(F)c1)N[C@H]1CC[C@@H](CCNS(=O)(=O)c2cccc(Cl)c2)O[C@H]1CO | 15.8%
COc1cccc(CNC(=O)C[C@@H]2C=C[C@H](NC(=O)C3CCC3)[C@H](CO)O2)c1 | 64%
C[C@H]1CN([C@@H](C)CO)C(=O)c2cccc(NC(=O)C3CCCCC3)c2O[C@H]1CN(C)S(C)(=O)=O | 43.4%
C[C@@H]1CN([C@H](C)CO)C(=O)c2cccc(NS(=O)(=O)c3ccc(Cl)cc3)c2O[C@H]1CN(C)CC1CCCCC1 | 87% [at 8 µM]

Structure (SMILES) | activity change, negative = inhibition
C[C@@H]1CN([C@H](C)CO)C(=O)c2cccc(NC(=O)c3cnccn3)c2O[C@H]1CN(C)Cc1ccccc1 | 8.76%
C[C@H](CO)N1C[C@H](C)[C@H](CN(C)C(=O)Nc2ccccc2)Oc2c(NS(=O)(=O)c3ccc(F)cc3)cccc2C1=O | 63.4% [at 8 µM]
CNC[C@@H]1Oc2c(N)cccc2C(=O)N([C@@H](C)CO)C[C@@H]1C | -6.55%
COc1ccccc1N/C(N)=N/c1nc(CSc2ccc(C)cc2)cc(=O)[nH]1 | -51.5%
CCOC(=O)C1=C(C)N=C2c3ccccc3C(=O)C2C1c1ccc(Cl)cc1 (configuration not stated) | -84.7%
CCOC(=O)c1ccc(NC2c3ncccc3C(=O)N2Cc2ccc(F)cc2)cc1 (configuration not stated) | -27%
CC(CCc1ccco1)NC(=O)CCc1nnc2ccc(NCc3ccccc3Cl)nn12 (configuration not stated) | 87.2%
COc1cccc(S(=O)(=O)N[C@@H]2CC[C@H](CCN)O[C@H]2CO)c1 | 3.96%
COc1cccc(S(=O)(=O)N[C@H]2CC[C@@H](CCN)O[C@@H]2CO)c1 | 11.2%
O=C(Nc1cc2c3c(c1)CC(=O)N3CCC2)c1ccc(Cl)cc1 | 197% [at 16 µM]
CCCNC(=O)C[C@@H]1C[C@H]2c3cc(NC(=O)c4cccnc4)ccc3O[C@H]2[C@H](CO)O1 | 6.61%
COc1ccccc1CNC(=O)C[C@H]1C[C@@H]2c3cc(NC(=O)c4cccnc4)ccc3O[C@@H]2[C@@H](CO)O1 | 64.7%
CC1CCN(C(=O)c2ncn3c2C(=O)NC[C@@H]3C)CC1 | 15.1%
CCN(CC)C(=O)c1ncn2c1C(=O)NC[C@@H]2C | -31.4%
CCCC#Cc1ccc2c(c1)O[C@@H](CN(C)C(=O)C1CCCCC1)[C@H](C)CN([C@H](C)CO)S2(=O)=O | 90.1% [at 16 µM]
C[C@@H]1CN([C@H](C)CO)S(=O)(=O)c2ccc(C#Cc3cccc(F)c3)cc2O[C@@H]1CN(C)C(=O)CN1CCOCC1 | 80.2%
CCC(=O)N(C)C[C@H]1Oc2cc(/C=C/c3ccccc3)ccc2S(=O)(=O)N([C@@H](C)CO)C[C@H]1C | -29.3%
Cc1ccc(-c2ccc3c(c2)O[C@@H](CN(C)C(=O)C2CCCCC2)[C@H](C)CN([C@H](C)CO)S3(=O)=O)cc1 | 53.1% [at 16 µM]
C[C@@H]1CN([C@@H](C)CO)S(=O)(=O)c2ccc(-c3ccc(F)cc3)cc2O[C@H]1CN(C)C(=O)C1CCCCC1 | -27.8%
CC(C)C#Cc1ccc2c(c1)O[C@@H](CN(C)C(=O)C1CCCCC1)[C@H](C)CN([C@H](C)CO)S2(=O)=O | 41.8% [at 16 µM]
Cc1ccc(C(=O)NCc2ccccn2)cc1S(=O)(=O)N1CCCCC1 | 24.4%
Cc1ccc(S(=O)(=O)N(C)C[C@H]2Oc3ccc(NC(=O)Nc4cccc5ccccc45)cc3C(=O)N([C@H](C)CO)C[C@@H]2C)cc1 | 64%

Structure (SMILES) | activity change, negative = inhibition
CO[C@@H]1CN(C)C(=O)c2ccc(NS(C)(=O)=O)cc2OC[C@@H](C)N(C(=O)C2CCCCC2)C[C@H]1C | 26.2%
CCS(=O)(=O)Nc1ccc2c(c1)C(=O)N(C)C[C@H](OC)[C@@H](C)CN(C(=O)C1CCC1)[C@H](C)CO2 | 25.1%
CO[C@H]1CN(C)C(=O)c2ccc(NC(=O)C3CC3)cc2OC[C@@H](C)N(C(C)=O)C[C@@H]1C | 20%
CCCC(=O)Nc1ccc2c(c1)OC[C@H](C)N(Cc1ccncc1)C[C@H](C)[C@H](OC)CN(C)C2=O | -9.34%
CCC(=O)Nc1ccc2c(c1)C(=O)N(C)C[C@@H](OC)[C@H](C)CN(C(=O)CC)[C@@H](C)CO2 | 44.7%
CO[C@H]1CN(C)C(=O)c2cc(NS(=O)(=O)c3ccc(Cl)cc3)ccc2OC[C@@H](C)N(C)C[C@@H]1C | 45%
CCCC(=O)Nc1ccc2c(c1)OC[C@@H](C)N(C(=O)CN(C)C)C[C@H](C)[C@@H](OC)CN(C)C2=O | -23.4%
CCCC(=O)Nc1ccc2c(c1)C(=O)N(C)C[C@@H](OC)[C@@H](C)CN(Cc1nccs1)[C@@H](C)CO2 | 33.3%
COc1ccccc1C(=O)Nc1ccc2c(c1)OC[C@H](C)N(C(C)=O)C[C@H](C)[C@H](OC)CN(C)C2=O | -17.7%
CO[C@@H]1CN(C)C(=O)c2ccc(NC(C)=O)cc2OC[C@@H](C)N(Cc2cncnc2)C[C@@H]1C | 15.1%
CO[C@H]1CN(C)C(=O)c2cc(NC(C)=O)ccc2OC[C@@H](C)N(Cc2nccs2)C[C@H]1C | 20%
CO[C@@H]1CN(C)C(=O)c2cc(NS(=O)(=O)c3ccc(C)cc3)ccc2OC[C@H](C)N(C(=O)NC(C)C)C[C@@H]1C | -8.46%
COc1ccccc1S(=O)(=O)Nc1ccc2c(c1)C(=O)N(C)C[C@@H](OC)[C@@H](C)CN[C@@H](C)CO2 | -2.95%
CCOC(=O)CN1CCCc2nc(C)c(C)cc21 | -11.4%
Cc1ccc(Cn2nnnc2CN2CCC(c3nc4ccc(Cl)cc4[nH]3)CC2)cc1 | 44.3%
CC(=O)c1ccc([C@H]2C[C@@]34CN(C(=O)OC(C)(C)C)S(=O)(=O)[C@H]3C[C@H]2O4)cc1 | -3.29%
COc1ccc(C)cc1NC(=O)CCNS(=O)(=O)c1ccc2c(c1)CC(C)N2C(C)=O (configuration not stated) | -17.8%
CNC[C@@H]1Oc2ccc(NS(C)(=O)=O)cc2CC(=O)N([C@H](C)CO)C[C@H]1C | 18.9%
O=C(Nc1ccc(Cl)cn1)C1CCCN1S(=O)(=O)c1cccc2ccccc12 (configuration not stated) | -67.5%
CCCN1[C@H](C(=O)N[C@@H](C)c2ccccc2)[C@@H](CO)[C@@H]2Cn3c(ccc(-c4cccc(F)c4)c3=O)[C@@H]21 | 99.2%
Cc1nc2ccccc2c2oc(C(=O)NCc3ccc4c(c3)OCO4)cc12 | -50%
CCc1ccc(-c2nc(CN3CCC(C(=O)NCCc4ccc(OC)c(OC)c4)CC3)c(C)o2)cc1 | -25.1%

Structure (SMILES) | activity change, negative = inhibition
COc1ccc(S(=O)(=O)N[C@H]2C=C[C@H](CC(=O)N3CCN(c4ccccc4)CC3)O[C@@H]2CO)cc1 | -26.4%
O=C(Cc1ccccc1)N[C@@H]1C=C[C@H](CC(=O)N2CCCCC2)O[C@@H]1CO | -10.8%
Cc1ccc(S(=O)(=O)N[C@@H]2CC[C@H](CCNC(=O)c3ccccc3F)O[C@H]2CO)cc1 | 23.6%
CC(C)CN(C(=O)c1ccc(S(=O)(=O)N2CCCCC2)cc1)C1CCS(=O)(=O)C1 (configuration not stated) | -25.2%
COCc1[nH]nc2c1C(c1ccc(F)cc1)N(Cc1ccccc1)C2=O (configuration not stated) | 11.7%
O=C(Nc1ccc(F)cc1)Nc1ccc2c(c1)[C@H]1C[C@@H](CC(=O)N3CCCCC3)O[C@H](CO)[C@H]1O2 | 57.6%
CS(=O)(=O)N(Cc1ccc(Cl)cc1)c1ccc(C(=O)NCCC2=CCCCC2)cc1 | -7.87%
CC(=O)OC1c2ccccc2C(=O)N1c1ccccc1C (configuration not stated) | -15.7%
Cc1ccc(C2CC(=O)c3cnc(N4CCc5ccccc5C4)nc3C2)cc1 (configuration not stated) | 0.787%
CCNC(=O)Nc1ccc2c(c1)C(=O)N(C)[C@@H]1CC[C@@H](CC(=O)NCC3CCCCC3)O[C@@H]1CO2 | -14.5%
CCNC(=O)C[C@H]1CC[C@@H]2[C@@H](COc3ccc(NC(=O)Cc4cccs4)cc3C(=O)N2C)O1 | 66.7%
COCC(=O)Nc1ccc2c(c1)C(=O)N(C)[C@H]1CC[C@H](CC(=O)NC3CCCC3)O[C@H]1CO2 | 17%
Cc1nn(C)cc1NC(=O)C[C@H]1CC[C@@H]2[C@@H](COc3ccc(NC(=O)C4CCC4)cc3C(=O)N2C)O1 | -24.8%
CN1C(=O)c2cc(NC(=O)NC3CCCC3)ccc2OC[C@@H]2O[C@H](CC(=O)NC3CCC3)CC[C@@H]21 | -5.79%
COc1ccc(NC(=O)C(=O)NCC2CCCN2S(=O)(=O)c2cccs2)cc1 (configuration not stated) | 23.4%
COc1ccc(OC)c(NC(=O)COc2ccc3c(c2)CCC3)c1 | 43.3%
COc1ccccc1CCNCc1ccc(OC)c(OCc2ccccc2)c1 | 45.9% [at 16 µM]
O=C(NCCCc1nc2ccccc2[nH]1)c1ccco1 | -25.6%
C[C@H](O)[C@@H]1C(=O)N2CCc3c([nH]c4cccc(-c5ccccc5)c34)[C@@H]2C[C@@H]1N(C)C(=O)OCc1ccccc1 | -17.1%
C=C(C)CN(CC)c1nc(N)c2c(N)nc3c(c2c1C#N)CC(=O)N3C12CC3CC(CC(C3)C1)C2 | 27.3%
COC(=O)[C@@]1(Cc2ccc(F)cc2)[C@H]2c3cc(C(=O)N(C)C)n(CCO)c3C[C@H]2CN1C(=O)c1ccccc1 | 39.7%
